From paper PMC5540273 (PLoS ONE, 2017)

Columns and labels:
Details in all cases: concentration: 1 μM, replicates: in singlicate; n = 1
[1] = tested on: T1, DCAMKL2
T1 construct: gene DCLK2

[2] = tested on: T2, DCAMKL3
T2 construct: gene DCLK3

[3] = tested on: DDR1
[4] = tested on: DDR2
[5] = tested on: T3, DLK
T3 construct: gene MAP3K12

[6] = tested on: T4, DMPK2
T4 construct: gene CDC42BPG

[7] = tested on: DMPK
[8] = tested on: T5, DRAK1
T5 construct: gene STK17A

[9] = tested on: T6, DRAK2
T6 construct: gene STK17B

[10] = tested on: DYRK1A
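Also: KINOMEscan kinase panel screen.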

Structure (SMILES)	%Inh [1] [%]	%Inh [2] [%]	%Inh [3] [%]	%Inh [4] [%]	%Inh [5] [%]	%Inh [6] [%]	%Inh [7] [%]	%Inh [8] [%]	%Inh [9] [%]	%Inh [10] [%]
CN1CCN(Cc2ccc(NC(=O)Nc3ccc(N(C)c4ccnc(Nc5ccc(CS(C)(=O)=O)cc5)n4)cc3)cc2)CC1.Cl [GW827654]	18	30	99.4	100	64	57	0	10	21	0
CCNC(=O)/C=C/c1n[nH]c2cc(Sc3ccccc3C(=O)NC)ccc12	11	30	0	0	9	3	3	49	0	21
O=C(Nc1n[nH]c2cc(-c3cccs3)ccc12)C1CC1 [SB-731284]	3	0	10	23	26	0	0	14	12	15
NCCC(NC(=O)c1cc(Br)c(-c2ccnc3[nH]ccc23)s1)c1ccccc1.O=C(O)C(F)(F)F.O=C(O)C(F)(F)F (stereo not shown) [GSK1307810]	0	0	0	26	33	99.8	64	74	0	44
COc1cccc(CC(=O)N2CCc3cc(-c4cn(C)c5ncnc(N)c45)ccc32)c1 [GSK2608899]	0	14	97	27	36	53	25	4	0	6
Cc1ccc(NC(=O)c2ccnc(N3CCCCC3)c2)cc1-c1ccc(C(=O)NCC2CC2)cc1 [GW775610]	0	4	99	93.6	5	0	0	0	0	40
CN(C)CCNS(=O)(=O)c1ccc(-c2ccnc3[nH]ccc23)cc1 [GSK977620]	16	15	7	0	26	30	74	71	28	69
CN(c1ccc(NC(=O)Nc2cccc(Cl)c2)cc1)c1ccnc(N)n1.Cl [GW830707]	0	4	97.7	99.3	0	0	4	0	17	0
CSc1ccc(NC2=C(c3ccc(Cl)cc3)C(=O)NC2=O)cc1 [SB-317658]	2	12	0	5	0	10	8	12	0	1
COC(=O)Nc1nc2cc(Oc3ccc(NC(=O)Nc4cccc(SC)c4)cc3)ccc2[nH]1.Cl [GW697999]	6	29	100	98.7	32	0	0	8	0	12
COc1ccc(C)c(Nc2ccnc(Nc3ccc(-c4cnc[nH]4)cc3)n2)c1.Cl [GW784041]	3	27	52	70	10	5	0	0	0	0
O=C(Nc1c(F)cccc1F)c1cc(C(=O)c2ccccc2F)c[nH]1 [GSK1326180]	0	36	0	13	14	0	0	10	0	2
O=C1NC(=O)C(c2ccccc2Cl)=C1Nc1cccc(Cl)c1 [SB-342409]	10	14	9	0	0	75	1	1	0	61
Cc1ccc(NC(=O)c2cccc(N3CCCCC3)c2)cc1-c1ccc(C(=O)NCC2CC2)cc1 [GSK1917008]	19	0	100	64	8	100	3	0	9	27
Cc1ccc(-c2ccc3occ(-c4ccc(S(C)=O)cc4)c3c2)nn1 (stereo not shown)	0	21	0	16	0	0	8	10	22	0
COc1cccc2c(-c3ccncc3)c(-c3ccc(F)cc3)nn12 [GW468513]	0	0	96.2	90	46	98.9	0	0	0	15
